High-throughput results (PubChem BioAssay)
Hits are enriched below; roughly 5.3% of the tested compounds scored in any of these assays.
Six1-Eya2 inh: qHTS Assay for Inhibitors of the Six1/Eya2 Interaction; Homeobox protein SIX1 (Homo sapiens) + Protein phosphatase EYA2 (Homo sapiens), …; AlphaScreen GST-Six1/His-Eya2 binding, biochemical; active compounds read low; activity change, % (test concentration not listed); 360,000 tested, 0.56% active; AID 651725, 2012; in the data active = activity change below about -65%; inconclusive = mostly about -30% to -63%; also: % is scaled to controls: 0 for no effect and ±100 for the full control effect
Target sequence (O00167 whole entry, looked up): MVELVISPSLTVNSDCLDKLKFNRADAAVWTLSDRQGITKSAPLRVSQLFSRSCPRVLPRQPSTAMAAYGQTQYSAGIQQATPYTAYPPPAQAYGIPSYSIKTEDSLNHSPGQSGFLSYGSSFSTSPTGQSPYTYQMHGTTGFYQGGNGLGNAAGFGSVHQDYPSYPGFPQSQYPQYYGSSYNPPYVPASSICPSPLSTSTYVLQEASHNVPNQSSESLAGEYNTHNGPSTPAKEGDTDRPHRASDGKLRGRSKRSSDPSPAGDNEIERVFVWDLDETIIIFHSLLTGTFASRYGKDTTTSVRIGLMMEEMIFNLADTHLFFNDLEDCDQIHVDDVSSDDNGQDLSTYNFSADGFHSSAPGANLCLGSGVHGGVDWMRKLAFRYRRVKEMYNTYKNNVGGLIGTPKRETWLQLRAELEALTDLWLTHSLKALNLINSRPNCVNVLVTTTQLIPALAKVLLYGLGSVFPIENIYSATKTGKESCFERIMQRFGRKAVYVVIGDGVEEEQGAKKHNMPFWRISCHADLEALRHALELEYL
Target sequence (Q15475 whole entry, looked up): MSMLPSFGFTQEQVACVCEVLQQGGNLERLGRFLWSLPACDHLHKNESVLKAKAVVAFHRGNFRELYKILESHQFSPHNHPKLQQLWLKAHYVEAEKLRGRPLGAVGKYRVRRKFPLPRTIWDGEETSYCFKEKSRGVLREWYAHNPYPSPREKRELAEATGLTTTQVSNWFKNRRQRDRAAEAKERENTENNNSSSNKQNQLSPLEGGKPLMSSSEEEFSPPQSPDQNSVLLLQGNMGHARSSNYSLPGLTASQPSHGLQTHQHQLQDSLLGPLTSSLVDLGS
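GST-Six1 + His-Eya2 (5X stock: 250/500 nM); Tris pH 8.0, 300 mM NaCl, 0.05% BSA, 0.02% Tween 20; GSH donor/Ni acceptor beads; 1 h 37 °C dark; AlphaScreen readout.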
HP1b binding inh: HTS for Inhibitors of HP1-beta Chromodomain Interactions with Methylated Histone Tails; AlphaScreen HP1-beta / biotin-H3K9me3 peptide binding; Chromobox protein homolog 1 (Homo sapiens), P83916; AID 540317, 2011; Potency, µM (titrated, usually from 114 µM), without a hit: at the highest dose activity change, negative = inhibition, hits mostly inhibitors; 390,000 tested, 0.56% active; also: potency is read from the fitted curve at half-maximal effect; nearly all actives have a fitted effect of over 70% in size
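AlphaScreen: HP1-beta (50 nM) preformed 30 min with biotin-H3(1-18)K9me3 peptide (50 nM) in PBS pH 7.4, 0.01% Tween-20. Compound added for 30 min at RT, then streptavidin donor/nickel chelate acceptor beads (10 ug/mL) for 30 min.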
BAZ2B block: qHTS Assay for Inhibitors of BAZ2B | 360,000 tested, 4.4% active | Bromodomain adjacent to zinc finger domain protein 2B (Homo sapiens), Q9UIF8 | Potency, µM (highest dose often 114 µM), for inactives: at the highest dose activity change, negative = inhibition, usual class: inhibitors | AlphaScreen BAZ2B-H3K14Ac peptide displacement; also: potency is read from the fitted curve at half-maximal effect; % is scaled to controls: 0 for no effect and ±100 for the full control effect; nearly all actives have a fitted effect of over 60% in size
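AlphaScreen displacement: compounds (up to 110uM) incubated 30 min at room temperature with a preformed 50 nM BAZ2B/50 nM biotinylated H3K14Ac peptide complex in PBS pH 7.4 with Tween-20. Donor and acceptor beads at 10 ug/mL final added, 20 min light-protected before reading.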
CtBP-E1A inh: qHTS Assay for Inhibitors of the CtBP/E1A Interaction. CtBP / adenovirus E1A interaction (AlphaScreen). AlphaScreen GST-E1A/His-CtBP binding, 1536-well; active compounds read low. activity change, % (no concentration beside the values). 340,000 tested, 0.49% active. AID 651724, 2012; in the data active = activity change below about -65%; inconclusive = mostly about -30% to -63%; also: % is scaled to controls: 0 for no effect and ±100 for the full control effect
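Protein mix (5X: 125 nM each GST-E1A, His-CtBP) was incubated with pinned compound 2 h at 37 deg C in dark, in 50 mM Tris pH 8.0 buffer with 300 mM NaCl. Glutathione donor and nickel acceptor beads followed; AlphaScreen signal read after 1 h.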
JMJD2A Tudor: qHTS Assay for Inhibitors of JMJD2A-Tudor Domain | Lysine-specific demethylase 4A (Homo sapiens), O75164 | AlphaScreen JMJD2A-Tudor / H3K4me3 peptide binding | Potency, µM (highest dose often 114 µM), for the others: top-dose activity change, negative = inhibition, most hits filed as inhibitors | 390,000 tested, 4.4% active; also: potency is read from the fitted curve at half-maximal effect; % is scaled to controls: 0 for no effect and ±100 for the full control effect; nearly all actives have a fitted effect of over 50% in size
TDP1 inh: qHTS Assay for Inhibitors of Tyrosyl-DNA Phosphodiesterase (TDP1) | recombinant TDP1, AlphaScreen DNA substrate cleavage | Potency, µM (doses to about 130 µM), for the others: at the highest dose activity change, negative = inhibition, hits mostly inhibitors | 350,000 tested, 0.28% active; also: potency is read from the fitted curve at half-maximal effect; % is scaled to controls: 0 for no effect and ±100 for the full control effect; nearly all actives have a fitted effect of over 40% in size
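Here, a 5' biotin and 3' phosphotyrosine-FITC DNA oligonucleotide reports Tdp1 activity: intact substrate bridges AlphaScreen beads, while cleavage leaves a 3' phosphate and drops signal. All incubations at room temperature.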
* marks the source's active call; other numbers are inactive results; [ ] = remark or other dose. Unless noted, calls follow the shape of the dose curve; as a rule, active = well fitted inhibition curve with a large enough effect; inconclusive = small, poorly fitted or top-dose-only effect; inactive = no such curve, though single readings can be large or run the other way.

O=C(NCc1ccccc1)c1ccc(NC(=O)c2nsc3ccccc23)cc1 was read as HP1b binding inh 14.6%[57 µM], BAZ2B block 3.8%, JMJD2A Tudor -6.5% and TDP1 inh 2.7%.
Screening COc1ccc(CNCc2ccc3ccccc3c2)c(OC)c1 returned Six1-Eya2 inh 4.6, HP1b binding inh inconclusive, BAZ2B block inconclusive, JMJD2A Tudor 35.5µM* and TDP1 inh 4.6%.
Screening Cc1ccc(OCc2n[nH]c(=S)n2-c2ccccc2)cc1C returned Six1-Eya2 inh 3.0, HP1b binding inh 8.6%, BAZ2B block -10.4%, CtBP-E1A inh 4.6, JMJD2A Tudor -17.4% and TDP1 inh 0.0%.
CC(=O)Nc1ccc(C(=O)OCC(=O)NCCC2=CCCCC2)cc1 was read as Six1-Eya2 inh 0.4, HP1b binding inh 19.8%, BAZ2B block -9.7%, CtBP-E1A inh 2.8, JMJD2A Tudor -15.9% and TDP1 inh -9.5%[0.505 µM].
Cc1ccc(-c2cc(C(=O)Nc3ccccc3C)c3ccccc3n2)o1 was read as Six1-Eya2 inh -5.1, HP1b binding inh -23.4%, BAZ2B block -4.4%, CtBP-E1A inh -0.1, JMJD2A Tudor 79.4µM* and TDP1 inh -5.0%.
Screening COc1cc(/C=C(\C#N)c2nc3ccccc3o2)ccc1O returned Six1-Eya2 inh inconclusive, HP1b binding inh -8.8%, BAZ2B block 44.7µM*, CtBP-E1A inh -21.7 and JMJD2A Tudor inconclusive.
Screening Cc1ccc(Nc2ncc(C(=O)N3CCN(c4ccc(F)cc4)CC3)c3ccccc23)cc1Cl returned HP1b binding inh 18.5%, BAZ2B block -1.7%, JMJD2A Tudor 5.1% and TDP1 inh 2.9%.
Screening Nc1nc(C2C(=O)CCCC2=O)cs1 returned Six1-Eya2 inh -21.5, HP1b binding inh 5.1%, BAZ2B block 44.7µM*, CtBP-E1A inh inconclusive, JMJD2A Tudor 10µM* and TDP1 inh inconclusive.
`NC(Cc1ccc2nsnc2c1)C(=O)O` (stereo not drawn) gave Six1-Eya2 inh 1.7, HP1b binding inh -8.5%, CtBP-E1A inh -8.6 and JMJD2A Tudor 2.24µM*.
`CCOCc1cc(CN2CCN(c3ccccc3OC)CC2)c(O)c2ncccc12` gave HP1b binding inh 32.4%, BAZ2B block 5.62µM*, JMJD2A Tudor 22.4µM* and TDP1 inh 12.7%.
For COC(=O)C(NC(=O)CC(C)C)(Nc1nc2c(s1)CCCC2)C(F)(F)F (stereo not drawn) the results were HP1b binding inh 11.8%, BAZ2B block -0.7%, JMJD2A Tudor -22.4% and TDP1 inh -0.6%.
Screening O=C(CNC(=O)c1cccc(Cl)c1)OC(C(=O)Nc1cc(C(F)(F)F)ccc1Cl)c1ccccc1 (stereo not drawn) returned JMJD2A Tudor -20.5% and TDP1 inh -0.9%.
Screening CS(=O)(=O)c1ccc(Cl)c(NC(=O)C2CC(=O)N(Cc3ccccc3)C2)c1 (stereo not drawn) returned Six1-Eya2 inh -1.7, HP1b binding inh -23.9%, BAZ2B block inconclusive, CtBP-E1A inh 5.3, JMJD2A Tudor 89.1µM* and TDP1 inh -1.0%.
For COc1ccccc1-c1sc2cc3c(cc2c1-c1ccc2c(c1)OCO2)OCO3 the results were Six1-Eya2 inh -5.2, HP1b binding inh 38.4%, BAZ2B block 79.4µM*, CtBP-E1A inh -9.2, JMJD2A Tudor -34.8% and TDP1 inh -1.6%.
`CC(C)(NO)/C(=N/O)c1ccc(Br)cc1` gave Six1-Eya2 inh 2.4, HP1b binding inh 0.7%, BAZ2B block inconclusive, CtBP-E1A inh 5.0, JMJD2A Tudor 28.2µM* and TDP1 inh -9.4%.
Oc1c(Br)cc(/C=N/Nc2ccc(Cl)nn2)cc1Br was read as Six1-Eya2 inh -27.3, HP1b binding inh inconclusive, BAZ2B block 50.1µM*, CtBP-E1A inh -7.8 and JMJD2A Tudor inconclusive.
`CSc1cccc(NC(=S)N(CCCN2CCCC2)Cc2cccs2)c1` gave Six1-Eya2 inh -4.2, HP1b binding inh -10.1%, BAZ2B block inconclusive, CtBP-E1A inh 2.5, JMJD2A Tudor inconclusive and TDP1 inh 4.9%.
O=Nc1ccc2oc(=O)ccc2c1 was read as TDP1 inh 23.2%[56.1 µM].
For COc1ccc(Nc2nccc(-c3cccc(N)c3)n2)cc1 the results were Six1-Eya2 inh 3.7, HP1b binding inh -8.8%, BAZ2B block 56.2µM*, CtBP-E1A inh 0.2 and JMJD2A Tudor -35.1%.
COc1ccc(C(=O)/C=C/c2ccccc2)c(OC)c1 was read as Six1-Eya2 inh 2.0, HP1b binding inh 26.8%, BAZ2B block 5.4%, CtBP-E1A inh 3.1, JMJD2A Tudor -5.4% and TDP1 inh 3.8%.
Screening CN(C)c1oc(-c2ccccc2Cl)nc1P(=O)(c1ccccc1)c1ccccc1 returned Six1-Eya2 inh -8.3, HP1b binding inh -16.1%, BAZ2B block inconclusive, CtBP-E1A inh -16.5, JMJD2A Tudor 56.2µM* and TDP1 inh 3.4%.
`COc1cc(/C=C2/C(=N)N3N=C(CC(=O)N4CCOCC4)SC3=NC2=O)ccc1OCc1ccccc1F` gave Six1-Eya2 inh -6.1, HP1b binding inh 38.5%, BAZ2B block inconclusive, CtBP-E1A inh -4.2, JMJD2A Tudor -26.0% and TDP1 inh 1.9%.
`Cc1ccc(C(=O)NC(=S)/C=C2\N(C)c3ccccc3C2(C)C)cc1` gave Six1-Eya2 inh -75.4*, HP1b binding inh 12.6µM*, BAZ2B block 12.6µM*, CtBP-E1A inh -81.1*, JMJD2A Tudor 22.4µM* and TDP1 inh 8.2%.
For COc1cccc(/C=C/c2nc(S(=O)(=O)c3ccccc3)c(N(C)C)o2)c1 the results were Six1-Eya2 inh 3.1, HP1b binding inh 26.0%, BAZ2B block -4.0%, CtBP-E1A inh 7.8, JMJD2A Tudor -4.1% and TDP1 inh 4.6%.
